Test results taken from PubChem BioAssay (NCI).
About 79,000 compounds went through this panel and 15% of them were active in at least one assay; those are over-represented in the sample as a whole. Active and inactive are the calls of the source. No stated cut-off is given here; in the data, active means growth inhibition above about 70%; inactive means the rest.

Legend:
[1] = NCI Yeast Anticancer Drug Screen. Data for the rad52 strain (AID 147);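 further: 0% = growth of vehicle-treated control cultures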; settings: S. cerevisiae rad52 mutant growth inhibition, hits give high values
Summary of the method: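 Inhibition of yeast growth, referenced to vehicle controls, was the measured output for a strain with defective DNA damage repair.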

[2] = NCI Yeast Anticancer Drug Screen. Data for the wt1 strain (AID 149);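 further: 0% = growth of vehicle-treated wt1 cultures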; settings: S. cerevisiae wt1 strain (SPY 50644) growth inhibition, hits give high values
Summary of the method: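 Growth inhibition read against vehicle controls after compound exposure of the wt1 yeast strain.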

[3] = NCI Yeast Anticancer Drug Screen. Data for the rad50EPP+ strain (AID 151);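 further: 0% = growth of vehicle-treated control cultures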; settings: S. cerevisiae rad50 mutant strain, hits give high values
Summary of the method: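 Genetically defined yeast (rad50EPP+, DNA damage repair alteration) is grown with compound, and inhibition of growth is expressed relative to vehicle-treated controls.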

[4] = NCI Yeast Anticancer Drug Screen. Data for the mgt1 strain (AID 153); settings: S. cerevisiae mgt1 mutant growth inhibition, hits give high values
Summary of the method: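 In the mgt1 strain, test compounds were added and growth inhibition was determined relative to vehicle-treated controls.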

[5] = NCI Yeast Anticancer Drug Screen. Data for the rad50 strain (AID 155);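 further: 0% = growth of vehicle-only cultures of the same strain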; settings: S. cerevisiae rad50 strain growth inhibition, hits give high values
Summary of the method: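 Readout: growth inhibition relative to vehicle-treated cultures. Compound exposure was carried out in a genetically defined yeast strain deficient in DNA damage repair.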

[6] = NCI Yeast Anticancer Drug Screen. Data for the mec2-1 strain (AID 157); settings: S. cerevisiae mec2-1 strain, hits give high values
Summary of the method: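 Each compound was tested on mec2-1 yeast, a strain altered in DNA damage repair or cell cycle control. Growth inhibition is reported relative to vehicle.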

[7] = NCI Yeast Anticancer Drug Screen. Data for the rad14 strain (AID 159);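 further: 0% = growth of vehicle-treated control cultures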; settings: S. cerevisiae rad14 strain growth inhibition, hits give high values
Summary of the method: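 Growth inhibition vs vehicle controls; genetically altered yeast strain (DNA damage repair defect) treated with test compounds.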

[8] = NCI Yeast Anticancer Drug Screen. Data for the sgs1 mgt1 strain (AID 161);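 further: 0% = growth of cultures given vehicle only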; settings: S. cerevisiae sgs1 mgt1 strain, hits give high values
Summary of the method: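 Inhibition of yeast growth, normalised to vehicle-treated controls, is reported for a strain bearing genetic alterations in DNA damage repair.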

[9] = NCI Yeast Anticancer Drug Screen. Data for the CLN2oe strain (AID 163);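 further: 0% = growth of vehicle-only control cultures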; settings: S. cerevisiae CLN2oe strain, hits give high values
Summary of the method: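 First, the altered yeast strain was treated with each compound; second, its growth was measured; finally, inhibition was derived by comparison with vehicle controls.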

[10] = NCI Yeast Anticancer Drug Screen. Data for the cln2 rad14 strain (AID 165);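 further: 0% = growth equal to vehicle treated cultures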; settings: S. cerevisiae cln2 rad14 strain, hits give high values
Summary of the method: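 Test compounds were added to cln2 rad14 yeast cultures; inhibition of growth was then determined by comparison with vehicle treatment.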

[11] = NCI Yeast Anticancer Drug Screen. Data for the bub3 strain (AID 167); settings: S. cerevisiae bub3 mutant strain, hits give high values
Summary of the method: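 Readout: yeast growth inhibition, expressed relative to vehicle-only wells. The test organism is a mutant strain from a panel with lesions in DNA repair or checkpoint genes.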

[12] = NCI Yeast Anticancer Drug Screen. Data for the wt2 strain (AID 169);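 further: 0% = growth of vehicle-treated yeast cultures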; settings: S. cerevisiae wt2 strain growth inhibition, hits give high values
Summary of the method: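 The panel's yeast strains carry defined changes in DNA repair or cell cycle genes. Each strain is grown with compound, and growth loss is scored relative to vehicle.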

[13] = NCI Yeast Anticancer Drug Screen. Data for the mlh1 strain (AID 171);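 further: 0% = growth of vehicle-treated control cultures of the same strain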; settings: S. cerevisiae mlh1 strain growth inhibition, hits give high values
Summary of the method: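 Inhibition values reflect reduced yeast growth in the presence of compound, referenced to vehicle controls, using a strain chosen for its alteration in DNA repair or cell cycle control.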

[14] = NCI Yeast Anticancer Drug Screen. Data for the sgs1 strain (AID 173);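 further: 0% = growth of vehicle-only control cultures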; settings: S. cerevisiae sgs1 mutant, hits give high values
Summary of the method: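 Vehicle-treated cultures served as reference for growth inhibition of a yeast strain altered in DNA damage repair or cell cycle control after compound exposure.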

[15] = NCI Yeast Anticancer Drug Screen. Data for the mlh1 rad18 strain (AID 175); settings: S. cerevisiae mlh1 rad18 strain growth inhibition, hits give high values
Summary of the method: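 Inhibition values reflect reduced growth of mutant yeast versus vehicle-treated controls following compound exposure; the mutations affect DNA damage repair.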

[16] = NCI Yeast Anticancer Drug Screen. Data for the rad18 strain (AID 177); settings: S. cerevisiae rad18 mutant growth inhibition, hits give high values
Summary of the method: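 Steps: expose repair-mutant yeast to compound; measure growth; express as inhibition relative to vehicle control.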

[17] = at 5.0 µM (retest, dose inferred, filed as 0.5)
[18] = at 50.0 µM (retest, dose inferred, filed as 5.0)

Measured: growth inhibition

CCc1nc2ccc(NCCN(C)C)c3c(=O)c4ccccc4n1c23
inactive: [1]; at 1.2 µM 12% | [1]; at 3.7 µM 39% | [1]; at 11.0 µM 60% | [2]; at 1.2 µM 25% | [2]; at 3.7 µM 29% | [2]; at 11.0 µM 31% | [2]; at 33.0 µM 22% | [2]; at 100.0 µM 22% | [3]; at 1.2 µM 14% | [3]; at 3.7 µM 26% | [3]; at 11.0 µM 39% | [3]; at 33.0 µM 57% | [4]; at 1.2 µM 37% | [4]; at 3.7 µM 38% | [4]; at 11.0 µM 29% | [4]; at 33.0 µM 23% | [4]; at 100.0 µM 40% | [5]; at 1.2 µM 46% | [5]; at 3.7 µM 49% | [5]; [17] 38% | [5]; at 50.0 µM 29.1% | [6]; at 1.2 µM 25% | [6]; at 3.7 µM 26% | [6]; [17] 4% | [6]; at 11.0 µM 11% | [6]; at 33.0 µM 24% | [6]; [18] 40% | [6]; at 50.0 µM 20.1% | [6]; at 100.0 µM 16% | [7]; at 1.2 µM 31% | [7]; at 3.7 µM 33% | [7]; at 11.0 µM 35% | [7]; at 33.0 µM 37% | [7]; at 100.0 µM 58% | [8]; [17] 3% | [8]; [18] 28% | [8]; at 50.0 µM 19.6% | [9]; at 1.2 µM 18% | [9]; at 3.7 µM 13% | [9]; at 11.0 µM 17% | [9]; at 33.0 µM 33% | [9]; at 100.0 µM 46% | [10]; [17] 14% | [10]; [18] 26% | [10]; at 50.0 µM 21.8% | [11]; at 1.2 µM 9% | [11]; at 3.7 µM 11% | [11]; [17] 4% | [11]; at 11.0 µM 5% | [11]; at 33.0 µM 3% | [11]; [18] 32% | [11]; at 50.0 µM -4.2% | [11]; at 100.0 µM 26% | [12]; at 1.2 µM -39% | [12]; at 3.7 µM -34% | [12]; at 11.0 µM -29% | [12]; at 33.0 µM -31% | [12]; at 100.0 µM 5% | [13]; at 1.2 µM 37% | [13]; at 3.7 µM 38% | [13]; at 11.0 µM 29% | [13]; at 33.0 µM 23% | [13]; at 100.0 µM 40% | [14]; at 1.2 µM 18% | [14]; at 3.7 µM 15% | [14]; at 11.0 µM 28% | [14]; at 33.0 µM 22% | [14]; at 100.0 µM 54% | [15]; [17] 14% | [15]; [18] 53% | [16]; at 1.2 µM 30% | [16]; at 3.7 µM 42% | [16]; at 11.0 µM 44% | [16]; at 33.0 µM 63%
active: [1]; at 33.0 µM 81% | [1]; at 100.0 µM 85% | [3]; at 100.0 µM 71% | [5]; at 11.0 µM 74% | [5]; at 33.0 µM 89% | [5]; [18] 86% | [5]; at 100.0 µM 91% | [15]; at 50.0 µM 83.8% | [16]; at 100.0 µM 80%

O=C1c2ccccc2C(=O)N1CCCC(=O)n1cc(F)c(=O)[nH]c1=O
active: [3]; at 100.0 µM 88% | [4]; at 33.0 µM 74% | [4]; at 100.0 µM 91% | [5]; at 50.0 µM 71.3% | [5]; at 100.0 µM 79% | [6]; at 33.0 µM 73% | [6]; [18] 88% | [6]; at 50.0 µM 83.2% | [6]; at 100.0 µM 93% | [8]; at 50.0 µM 85.2% | [12]; at 100.0 µM 82% | [13]; at 100.0 µM 78% | [14]; at 33.0 µM 72% | [14]; at 100.0 µM 88%
inactive: [1]; at 1.2 µM -31% | [1]; at 3.7 µM -33% | [1]; at 11.0 µM 0% | [1]; at 33.0 µM 29% | [1]; at 100.0 µM 8% | [2]; at 1.2 µM -51% | [2]; at 3.7 µM -43% | [2]; at 11.0 µM -26% | [2]; at 33.0 µM -21% | [2]; at 100.0 µM 34% | [3]; at 1.2 µM -25% | [3]; at 3.7 µM -16% | [3]; at 11.0 µM 27% | [3]; at 33.0 µM 69% | [4]; at 1.2 µM 5% | [4]; at 3.7 µM 23% | [4]; at 11.0 µM 47% | [5]; at 1.2 µM -3% | [5]; at 3.7 µM 2% | [5]; [17] 27% | [5]; at 11.0 µM 18% | [5]; at 33.0 µM 51% | [5]; [18] 66% | [6]; at 1.2 µM -24% | [6]; at 3.7 µM -19% | [6]; [17] 20% | [6]; at 11.0 µM 18% | [7]; at 1.2 µM -33% | [7]; at 3.7 µM -40% | [7]; at 11.0 µM -26% | [7]; at 33.0 µM -7% | [7]; at 100.0 µM 40% | [8]; [17] 24% | [8]; [18] 64% | [9]; at 1.2 µM 2% | [9]; at 3.7 µM 19% | [9]; at 11.0 µM -19% | [9]; at 33.0 µM 10% | [9]; at 100.0 µM 38% | [10]; [17] 30% | [10]; [18] 61% | [10]; at 50.0 µM 27.1% | [11]; at 1.2 µM 9% | [11]; at 3.7 µM 17% | [11]; [17] 11% | [11]; at 11.0 µM 10% | [11]; at 33.0 µM 45% | [11]; [18] 19% | [11]; at 50.0 µM 46.5% | [11]; at 100.0 µM 60% | [12]; at 1.2 µM -19% | [12]; at 3.7 µM -12% | [12]; at 11.0 µM 16% | [12]; at 33.0 µM 56% | [13]; at 1.2 µM -20% | [13]; at 3.7 µM -18% | [13]; at 11.0 µM 17% | [13]; at 33.0 µM 59% | [14]; at 1.2 µM -14% | [14]; at 3.7 µM 7% | [14]; at 11.0 µM 41% | [15]; [17] 39% | [15]; [18] 68% | [15]; at 50.0 µM 60.2% | [16]; at 1.2 µM 11% | [16]; at 3.7 µM 5% | [16]; at 11.0 µM 14% | [16]; at 33.0 µM 42% | [16]; at 100.0 µM 68%

O=C1OC(OC/C(Br)=C(\Br)COC2OC(=O)C(Cl)=C2Cl)C(Cl)=C1Cl (stereo unspecified)
inactive: [1]; at 1.2 µM 0% | [1]; at 3.7 µM 2% | [1]; at 11.0 µM 3% | [1]; at 33.0 µM 5% | [1]; at 100.0 µM 15% | [2]; at 1.2 µM 0% | [2]; at 3.7 µM 0% | [2]; at 11.0 µM 2% | [2]; at 33.0 µM 8% | [2]; at 100.0 µM 18% | [3]; at 1.2 µM -1% | [3]; at 3.7 µM 1% | [3]; at 11.0 µM 3% | [3]; at 33.0 µM 6% | [3]; at 100.0 µM 16% | [4]; at 1.2 µM -5% | [4]; at 3.7 µM -1% | [4]; at 11.0 µM 2% | [4]; at 33.0 µM 3% | [4]; at 100.0 µM 9% | [5]; at 1.2 µM 0% | [5]; at 3.7 µM 1% | [5]; [17] 37% | [5]; at 11.0 µM 0% | [5]; at 33.0 µM 7% | [5]; at 100.0 µM 15% | [6]; at 1.2 µM -2% | [6]; at 3.7 µM 2%
active: [5]; [18] 91% | [5]; at 50.0 µM 98.7%
